Results reported in the supplement of paper PMC6555819.

Columns and labels:
Assay in all cases: PBM binding z-score (relative to random genomic background probes); higher = stronger binding; sequences stand for … in GC…GCGATTGACAGCGTAGAATGAAGG
[1] = tested on: FXR:RXRa (NR concentration 270 nM, RXRa partner concentration 90 nM)
In short: (§1)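 The probes on custom Agilent 4×180K protein-binding microarrays were double-stranded, with 34-nt variable regions bearing direct-repeat seeds, single-nucleotide variants, half-site ablations and random human genomic background sequences. Incubation lasted 1 h with ligand-free nuclear receptor dimers in PBS pH 7.4, 2% milk, 0.02% Triton X-100, 1 mM DTT, 0.2 mg/mL BSA and 0.4 mg/ml salmon testes DNA. Antibodies against each partner (one per run) detected bound dimers, and fluorescence scans were regression-normalized. Binding z-scores take the random background probes as reference.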

[2] = tested on: LXRa:RXRa (NR concentration 270 nM, RXRa partner concentration 90 nM)
In short: as §1

[3] = tested on: LXRa homodimer (NR concentration 270 nM)
In short: as §1

[4] = tested on: LXRb:RXRa (NR concentration 270 nM, RXRa partner concentration 90 nM)
In short: as §1

[5] = tested on: LXRb homodimer (NR concentration 270 nM)
In short: as §1

[6] = tested on: PPARa:RXRa (NR concentration 270 nM, RXRa partner concentration 90 nM)
In short: as §1

[7] = tested on: PPARg:RXRa (NR concentration 180 nM, RXRa partner concentration 90 nM)
In short: as §1

[8] = tested on: PPARg:RXRa 270nM:90nM, anti-RXR (NR concentration 270 nM, RXRa partner concentration 90 nM)
In short: as §1

[9] = tested on: PPARg:RXRa 30nM:10nM, anti-RXR (NR concentration 30 nM, RXRa partner concentration 10 nM)
In short: as §1

[10] = tested on: PPARg:RXRa 90nM:30nM, anti-RXR (NR concentration 90 nM, RXRa partner concentration 30 nM)
In short: as §1

Sequence	PBM binding z-score [1]	PBM binding z-score [2]	PBM binding z-score [3]	PBM binding z-score [4]	PBM binding z-score [5]	PBM binding z-score [6]	PBM binding z-score [7]	PBM binding z-score [8]	PBM binding z-score [9]	PBM binding z-score [10]
CATCGGAGGACAGAAGGTCAGAGCTGTCCGCTTT	1.15	1.44	0.265	0.77	-0.44	1.8	0.369	1.27	-0.542	0.627
TGAATGAGGTTATAAGATCAGGGAACGTTGCAAA	1.18	1.31	-0.538	0.8	-0.0754	2.61	1.22	1.75	0.754	1.38
ATATGTAGGGTATCGGGTCATTCAGTTTGCGCAT	2.08	2.17	1.58	3.25	1.84	4.3	5.64	5.05	2.42	4.32
GGAACGAGGCCAAAGTTGATAGCATCTGTCGACG	0.0318	-0.0376	-0.578	-0.183	-0.827	3.46	5.8	6.25	5.14	6.31
CGTCCAAGCTCAAAGGTCAGTGAAGAGATGACGG	3	2.95	0.546	2.8	0.14	3.99	3.03	4.16	2.1	3.97
GCTAGCAGGCCATTTGGGACACTCAATGACGGGC	-0.491	-0.668	-0.545	-1.16	-1.04	-0.523	0.681	-0.463	-0.719	-0.835
TCATATAGGCAAACAGGTGAAAGTCCGTAAGTTA	0.489	0.602	-0.0652	0.614	-0.318	1.33	0.726	2.34	3.4	2.91
TGAATGAGGTTAAAGAACAGGGAACGTGGCGTCG	2.39	1.98	-0.259	1.32	0.39	3.38	2.53	3.32	1.51	3.04
CTCGAAAGGTCGTGCTCAGGTGAGTATACCAAAC	5.37	4.02	0.432	3.45	0.379	4.99	2.62	3.65	0.746	2.23
TATAGCAGGCCAGAGGGTCACTCAAGAGGTACGG	1.02	1.2	-0.173	1.21	-0.338	2.59	2.56	3.15	1.56	3.12
TCAGACATGTGAAGGTAACTCAGGTACGCAGTCG	0.329	1.23	-0.167	0.691	-0.43	0.662	0.745	1.37	3.48	2.63
ACTCGGAGGACAAAGGACAGAGCTACGCCAGTGA	-0.12	-0.373	-0.502	-0.866	-0.449	-0.215	1.23	1.16	0.109	0.942
TGAATGAGGTTTTAAGATCAGGGAACGTTGCAAA	-0.288	-0.516	-0.631	-0.358	-0.602	0.0128	-0.186	0.12	0.000594	0.043
TCTATTAGTTGAAGGCCAACCGACGAGTCCGTTT	0.871	1.16	0.259	0.921	0.342	1.28	0.257	2.32	4.11	2.96
GCTAGTTGGTCAGTAAAAGCTCACACACCGGTCG	-0.135	-0.249	-0.0683	-0.56	-0.539	-0.386	0.13	-0.0391	-0.355	-0.193
TCGAGTAGATTACCAATGGGGCATTCAGCTTTCT	-0.309	-0.307	-0.306	0.0449	-0.399	-0.126	-0.221	-0.0351	0.935	0.435
TCGCGGAGGACACGAAGGTCAGAGCTTTCCAGAG	0.923	0.953	0.0426	0.704	-1.29	1.84	0.306	1.15	0.607	0.901
GTACCATGGTGAATAGGTCGTTGATGAGTAGGCG	-0.238	0.114	-0.331	-0.0798	-0.524	0.641	0.623	0.293	-0.175	0.119
AATACAGGGTCACTAGGCCGGAGTAGGTACGAAT	5.72	5.1	0.78	3.77	1.05	5.36	6.6	6.03	2.5	4.78
ACAGACAGGTGAGTGAAGGTAACTCGGCTGGACG	0.29	0.0989	-0.627	-0.781	-0.86	-0.0904	0.606	0.0767	-0.28	-0.126
TCAGACAGGTGAAGGTAACGCAGGTACGCAGTCG	0.226	0.481	-0.607	0.397	-0.402	1.16	0.779	1.98	3.58	2.71
TCTCGGTGGACACGAAAGGTCAGAGCTCGACATC	2.46	3.58	2.21	3.1	-0.0844	3.69	1.16	2.93	2.55	2.78
ATCTCTAGGTATCAAGTTCAGTGAAAGAGAGGAC	0.749	0.772	0.719	0.674	1.24	0.806	0.577	1.44	0.214	1.15
ATCTCTACGTAAGACTCAGTTCAGTGAAGAACGC	0.165	0.16	0.552	0.484	0.986	0.0277	0.265	0.146	0.213	0.131

Sequence	PBM binding z-score [1]	PBM binding z-score [2]	PBM binding z-score [3]	PBM binding z-score [4]	PBM binding z-score [5]	PBM binding z-score [6]	PBM binding z-score [7]	PBM binding z-score [8]	PBM binding z-score [9]	PBM binding z-score [10]
TCTAGTTGGTCAAAAGTCACACACTCGAAATGCG	1.12	1.12	0.475	1.12	0.73	3.03	5.72	6.29	6.15	7.23
AGTCAAAGTTCATCTAGGTAACTTAAGATATGCT	6.76	6.19	5.17	3.8	1.81	4.6	6.6	6.26	2.93	5.64
TCATATAGGTAAAGGGTGAAAGTCGGTGTGGTAA	1.34	1.71	0.489	1.71	0.233	4.48	7.16	7.21	7.16	7.63
CCTACTGGGCCATCAGGTCATTGCTATCAACGTT	1.55	1.63	1.36	1.64	-0.479	2.83	2.62	3.75	1.26	2.92
CGTCTAAGGTCAGAGAGGTCAGTGAATGCCGAGT	6.73	5.75	3.47	5.03	0.521	5.48	4.02	5.03	1.38	3.5
AGAATGAGGTAATACGTAGATCAGGGAAGAAAGT	0.302	0.0343	-0.0872	0.215	-0.209	0.49	1.04	0.841	0.517	0.757
CATCCAAGGTCAGAGAGGTCAGTGAATGCCGAGT	6.31	5.84	4.54	4.58	1.57	5.23	4.13	4.43	1.5	2.83
CCTGCTAGGTCATGGTCAGTTAATCTACAGTATG	3.84	2.66	0.0744	1.97	-0.163	3.48	2.31	2.88	0.868	2.13
CCGACTGGGGCAATGGTTACCATACTCAGTACGA	-0.281	-0.63	-0.543	-0.411	-1.1	0.901	2.88	3.63	1.72	3.63
CCAGACAGGTGAAAAGGTAACTCAGCCTCGATTA	0.33	0.666	-0.0851	0.744	-0.438	2.09	1.27	2.24	0.682	1.77
TAGCCTAGGTCATGGGGCAGTATACCACGCGAAC	4.95	3.44	0.357	3.37	0.499	4.39	5.11	4.52	1.89	3.69
ACTATTAGTTGACTTGGGGCAACCGATACGACGC	0.435	0.287	0.238	0.754	1.05	-0.000395	0.902	0.242	0.327	0.389
TTACCAAGGCGAGCTGAGGTCGTTGATCCAACTC	0.487	0.298	-0.362	0.482	-0.87	0.95	-0.35	0.0213	-0.31	0.219
TCTATTAGTTGAAGGGCAACGGACGAGTCCGTTT	0.568	0.993	0.2	1.07	0.679	1.06	0.0889	2.19	3.6	2.89
AGAACGAGGGCACGCTGAGTTGATGGCAGAGTAG	0.805	0.828	-0.81	0.0668	-1.05	2.22	2.22	1.63	0.228	1.27
AGAACGAGGGCAATGAGTTGATGGCACGGGTGGC	0.145	0.254	-0.585	-0.493	-0.436	1.25	1.29	0.598	-0.239	0.238
CCTAGCGGGCCAATCTGGGTCACTCAAGGCTTGA	0.251	0.915	-0.728	0.534	-1.32	2.88	1.65	1.99	-0.227	1.17
GATACAGGGTCAGCTAGAGGCCAGAGTGTGGAAA	4.82	3.13	-0.348	2.53	-0.522	4.62	3.38	3.34	0.644	2.07
CAAAGTAGGTCACAGAGGTCAAAGTCCGTGCGTA	7.06	6.7	7.7	6.5	2.52	6.75	10.4	8.33	7.56	8.58
TCGAGTAGGTTAGTCTGGGCATTCAGCCAACATA	-0.238	-0.131	-0.19	-0.216	-1.35	0.169	-0.258	0.528	0.844	0.781
TCATATAGGTAAGTGCTAGGTGAAAGTCCGATCT	0.366	0.752	0.094	0.207	0.122	0.896	0.556	2.06	3.39	2.49
CCTCGGAGGACAACAGGAGATCAGAGCTGCCAGA	-0.269	-0.36	-0.193	-0.853	-1.12	-0.626	0.424	-0.794	-0.377	-0.822
TAGCCTAGGTCAGGTCGGGCCAGTATACGCTATA	2.66	1.06	-0.52	0.724	-0.502	1.71	0.639	0.781	-0.544	0.204
GCTAGTTGGTCAGTAAAAGGTCACACCCCGGTCG	2.85	4.02	4.42	3.74	0.781	4.19	2.69	4.11	2.14	3.78
